The values that follow come from PubChem BioAssay (Tox21).

A number with no mark means an inactive call. Results filed as inconclusive are left out. Activity calls are given as the source filed them. Unless noted, calls follow the shape of the full dose curve.

A short description of assay [1]: Nuclear factor erythroid 2-related factor 2/antioxidant responsive element (Nrf2/ARE) small molecule agonists: qHTS cell viability counter screen in human keratinocytes (AID 1919968; active = well fitted curve in the direction sought with a large enough effect in the repeat runs; an effect the other way counts as inactive or inconclusive; also: nearly all actives have a fitted effect of over 55% in size). The gist of the method: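 Fluorescence read-out from CellTiter-Fluor after 1 h at 37 C. Wells held HaCaT-derived ARE-luciferase reporter cells (1,500/well) treated 23 h with DMSO-dissolved compounds. Run in the same wells as the luciferase agonist read.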

Assay [2] can be described thus: Nuclear factor erythroid 2-related factor 2/antioxidant responsive element (Nrf2/ARE) small molecule agonists: luciferase reporter gene qHTS assay in human keratinocytes (AID 1919969). Also: nearly all actives have a fitted effect of over 35% in size. Also: potency is read from the fitted curve at half-maximal effect.
The target in assay [3] is KiSS-1 receptor (Homo sapiens) (UniProt Q969F8). Kind of assay: Human kisspeptin (KISS1R) small molecule agonists, calcium flux assay in KISS1R-HEK293 cells (AID 1920064; active = well fitted curve in the direction sought with a large enough effect in the repeat runs; an effect the other way counts as inactive or inconclusive). Summed up:
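Calcium flux read-out: kinetic fluorescence at Ex/Em=480/540, 1 s intervals over 3 min, after pin-tool compound addition to dye-loaded KISS1R-HEK293 cells. Fifteen concentrations, triplicates.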
(In general: A change in cytosolic calcium serves as a functional read-out for many receptors and channels.)

Assay [4] in a line: G protein-coupled receptor (GPCR) small molecule agonists, calcium flux assay: HEK293 wild type cell line counter screen (AID 1920065). Summed up: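 Agonist mode; 18 h seeding at 37 C, 1 h dye load at 37 C; compounds pinned from DMSO, ATP as positive control; kinetic fluorescence 480/540 nm, 3 min, 1 s reads; 15 concentrations, triplicate.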
Assay [5] is described as follows: p53 small molecule agonists, cell-based qHTS assay with human liver microsomes (AID 1963577).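 Also: p53 response element beta-lactamase reporter cells with liver microsomes plus NADPH.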 The gist of the method: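 16 h, 37 C exposure of p53RE-bla cells to compounds with human liver microsomes and NADPH (0.5 mg/mL final each); detection via LiveBLAzer mixture, 2 h dark at room temperature.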
The nature of assay [6]: p53 small molecule agonists, cell-based qHTS assay with rat liver microsomes (AID 1963578). Summed up: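 With rat liver microsomes and NADPH present (0.5 mg/mL final each), p53RE-bla cells are treated with compound for 16 h at 37 C. LiveBLAzer detection mixture is then applied for 2 h at room temperature in the dark.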
(In general: In qHTS, concentration-response curves come from the screen itself.)

The nature of assay [7]: p53 small molecule agonists, cell-based qHTS assay with human liver microsomes: qHTS cell viability counter screen (AID 1963579). Also: nearly all actives have a fitted effect of over 45% in size. Summed up: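 In this multiplexed counter screen, the reporter plates were subsequently treated with CellTiter-Glo so that cell viability, reflected by luminescence, could be recorded for p53RE-bla cells dosed 16 h with compounds under microsomal activation (HLM and NADPH).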

A short description of assay [8]: p53 small molecule agonists, cell-based qHTS assay with rat liver microsomes: qHTS cell viability counter screen (AID 1963580). Also: nearly all actives have a fitted effect of over 45% in size. The gist of the method:
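After the beta-lactamase ratio was read, CellTiter-Glo was added to the same wells and luminescence measured at 30 min; cells had been treated 16 h at 37 C with compounds, rat liver microsomes and NADPH (0.5 mg/mL final each).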

Assay [9] can be described thus: p53 small molecule agonists, cell-based qHTS assay: qHTS cell viability counter screen (AID 1963581). Also: nearly all actives have a fitted effect of over 45% in size. The gist of the method: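 Cytotoxicity read-out: ATP-based luminescence (CellTiter-Glo, 30 min RT) measured in the same wells as the p53 reporter assay, HCT-116 p53RE-bla cells, 16 h compound exposure at 37 C.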
Assay [10] in a line: p53 small molecule agonists, cell-based qHTS assay (AID 1963582; active = well fitted activation curve with a large enough effect in the signal ratio in the repeat runs, not every such curve was filed as active; the % refers to the signal ratio). Summed up:
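Fluorescence intensity read-out of a beta-lactamase reporter under a p53 response element. Cells were exposed to DMSO-dissolved compounds for 16 h at 37 C, then developed with FRET substrate for 2 h at RT.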

Assay [11] has as its target Muscarinic acetylcholine receptor M1 (Homo sapiens) (UniProt P11229). Briefly: Cholinergic receptor muscarinic 1 (CHRM1) small molecule antagonists, cell-based qHTS assay (AID 1963588). Also: nearly all actives have a fitted effect of over 40% in size. Also: potency is read from the fitted curve at half-maximal effect. Summed up: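 Compounds were tested at 15 concentrations in three independent runs. Dye-loaded CHRM1-CHO cells were exposed 5 min at room temperature before stimulation by acetylcholine added at 50nM. Intracellular calcium was read kinetically on FDSS for 3 min.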

For assay [12] the target is unchanged. Briefly: Cholinergic receptor muscarinic 1 (CHRM1) small molecule agonists, cell-based qHTS assay (AID 1963589). Also: nearly all actives have a fitted effect of over 35% in size. Summed up: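 Calcium flux read-out: kinetic fluorescence at 1 sec intervals after pin-tool compound addition to dye-loaded CHRM1-CHO cells (human M1). Agonist mode; 15 concentrations tested in triplicate independent runs.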
Assay [13] is described as follows: cAMP Responsive Elements (CRE) small molecule agonists, cell-based qHTS assay (AID 1963590). Summed up:
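Beta-lactamase reporter readout: LiveBLAzer B/G FRET substrate, 2 h at room temperature, added after 3 h compound treatment of CRE-bla HEK 293T cells at 37 C/5% CO2.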

Assay [14] is described as follows: cAMP Responsive Elements (CRE) small molecule antagonists, cell-based qHTS assay (AID 1963591; active = well fitted inhibition curve with a large enough effect in the signal ratio in the repeat runs, not every such curve was filed as active; the % refers to the signal ratio). The gist of the method: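 HEK293T CRE-bla; 18 h preincubation; compound pin-transfer; NKH477 0.25 uM final, 3 h, 37 C; LiveBLAzer FRET substrate 2 h RT.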
In assay [15] the target is Beta-2 adrenergic receptor (Homo sapiens) (UniProt P07550). Briefly: Adrenergic beta2 receptor (ADRB2) small molecule antagonists, cell-based qHTS assay (AID 1963592). Also: series mostly up to about 92 µM; nearly all actives have a fitted effect of over 50% in size. The gist of the method:
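Assay format: CHO-ADRB2 cells, 18-20hr seeding at 37C/5% CO2, then compound plus 1nM isoproterenol agonist mix for 0.5hr RT. Homogeneous time-resolved fluorescence cAMP detection after 1hr, expressed as 665/615 nm ratio.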

In assay [16] the target is D(2) dopamine receptor (Homo sapiens) (UniProt P14416). Kind of assay: Dopamine D2 receptor (DRD2) small molecule agonists, cell-based qHTS assay (AID 1963594). Also: nearly all actives have a fitted effect of over 35% in size. Summed up:
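HEK293 cells stably expressing human DRD2, pre-treated with PDE inhibitor Ro20-1724 (0.1 mM final) and compound 10 min at room temperature, then stimulated with NKH477 (200nM […]) for 30 min. cAMP read by HTRF (665/620 nm).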

Assay [17] shares this target. Kind of assay: Dopamine D2 receptor (DRD2) small molecule antagonists, cell-based qHTS assay (AID 1963595; active = well fitted inhibition curve with a large enough effect in the signal ratio in the repeat runs, with a control signal flat; the % refers to the signal ratio). The gist of the method:
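In this cell-based antagonist screen, compounds act for 10 min at room temperature before a 30 min challenge with 12 nM quinpirole and 200 nM NKH477. cAMP is quantified by HTRF competition in DRD2-HEK293 cells containing 0.1 mM Ro20-1724.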

Assay [18] has as its target 5-hydroxytryptamine receptor 2A (Homo sapiens) (UniProt P28223). Briefly: 5-hydroxytryptamine receptor 2A (HTR2A) small molecule agonists, cell-based qHTS assay (AID 1963587). Also: nearly all actives have a fitted effect of over 30% in size. The gist of the method: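 CHO cells stably expressing human HTR2A, plated 18 h, loaded with calcium dye 1 h at 37 C. Agonist mode: compounds added and intracellular calcium fluorescence recorded kinetically for 2 min at 1 sec intervals.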

Assay [19] shares this target. Kind of assay: 5-hydroxytryptamine receptor 2A (HTR2A) small molecule antagonists, cell-based qHTS assay (AID 1963586). Also: nearly all actives have a fitted effect of over 45% in size. Summed up: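 CHO cells stably expressing human HTR2A were plated for 18 h at 37 C, then loaded with calcium dye for 1 h. Compounds were preincubated 5 min at room temperature before DOI (4 nM solution) was added. Kinetic fluorescence was read for 3 min.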

Sequence of 5-hydroxytryptamine receptor 2A (Homo sapiens) (P28223 whole entry, looked up): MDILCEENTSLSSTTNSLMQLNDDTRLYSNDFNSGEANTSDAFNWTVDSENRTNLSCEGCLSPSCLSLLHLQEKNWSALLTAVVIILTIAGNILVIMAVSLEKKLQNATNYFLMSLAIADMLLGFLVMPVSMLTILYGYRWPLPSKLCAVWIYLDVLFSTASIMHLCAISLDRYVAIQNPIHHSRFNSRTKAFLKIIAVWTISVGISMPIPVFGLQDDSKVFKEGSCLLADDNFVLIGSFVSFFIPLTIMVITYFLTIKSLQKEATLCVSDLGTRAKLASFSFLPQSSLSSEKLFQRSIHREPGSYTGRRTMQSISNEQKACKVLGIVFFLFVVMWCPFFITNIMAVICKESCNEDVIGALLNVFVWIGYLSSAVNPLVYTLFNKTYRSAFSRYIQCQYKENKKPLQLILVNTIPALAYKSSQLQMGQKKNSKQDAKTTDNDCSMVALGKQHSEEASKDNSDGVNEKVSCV
Sequence of Beta-2 adrenergic receptor (Homo sapiens) (P07550 whole entry, looked up): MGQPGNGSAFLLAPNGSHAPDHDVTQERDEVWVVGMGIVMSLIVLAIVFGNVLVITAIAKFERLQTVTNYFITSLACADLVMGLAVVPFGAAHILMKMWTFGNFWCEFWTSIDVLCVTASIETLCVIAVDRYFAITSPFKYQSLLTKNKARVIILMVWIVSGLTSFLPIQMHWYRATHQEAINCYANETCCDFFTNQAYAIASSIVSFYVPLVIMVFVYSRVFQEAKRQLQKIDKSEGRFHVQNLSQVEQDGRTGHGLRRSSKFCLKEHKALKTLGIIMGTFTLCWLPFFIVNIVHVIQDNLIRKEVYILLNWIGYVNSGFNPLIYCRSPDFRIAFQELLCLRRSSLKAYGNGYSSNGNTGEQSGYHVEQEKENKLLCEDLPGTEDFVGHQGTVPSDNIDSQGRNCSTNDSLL
Sequence of Muscarinic acetylcholine receptor M1 (Homo sapiens) (P11229 whole entry, looked up): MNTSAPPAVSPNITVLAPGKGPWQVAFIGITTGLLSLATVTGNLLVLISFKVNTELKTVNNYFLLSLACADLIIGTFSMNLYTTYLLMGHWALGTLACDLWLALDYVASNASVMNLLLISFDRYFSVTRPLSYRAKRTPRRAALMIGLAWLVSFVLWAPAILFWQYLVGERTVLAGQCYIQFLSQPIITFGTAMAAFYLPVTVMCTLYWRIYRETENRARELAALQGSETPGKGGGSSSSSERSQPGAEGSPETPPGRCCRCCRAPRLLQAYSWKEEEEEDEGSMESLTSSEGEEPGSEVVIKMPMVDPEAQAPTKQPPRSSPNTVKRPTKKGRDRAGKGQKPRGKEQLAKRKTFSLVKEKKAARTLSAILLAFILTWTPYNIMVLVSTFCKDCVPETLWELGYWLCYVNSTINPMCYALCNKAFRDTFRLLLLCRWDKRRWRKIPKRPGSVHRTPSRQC
Sequence of D(2) dopamine receptor (Homo sapiens) (P14416 whole entry, looked up): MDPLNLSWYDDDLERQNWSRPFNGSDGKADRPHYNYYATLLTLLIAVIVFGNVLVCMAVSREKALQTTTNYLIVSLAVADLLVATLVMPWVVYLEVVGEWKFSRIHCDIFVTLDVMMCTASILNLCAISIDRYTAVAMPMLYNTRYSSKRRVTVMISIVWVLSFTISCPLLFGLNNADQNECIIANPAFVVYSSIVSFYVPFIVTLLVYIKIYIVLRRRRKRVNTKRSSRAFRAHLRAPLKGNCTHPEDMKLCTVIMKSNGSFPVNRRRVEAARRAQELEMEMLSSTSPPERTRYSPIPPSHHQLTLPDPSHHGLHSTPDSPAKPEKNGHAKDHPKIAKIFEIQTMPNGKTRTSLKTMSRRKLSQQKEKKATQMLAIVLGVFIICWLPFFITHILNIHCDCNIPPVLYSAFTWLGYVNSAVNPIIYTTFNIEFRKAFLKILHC
Sequence of KiSS-1 receptor (Homo sapiens) (Q969F8 whole entry, looked up): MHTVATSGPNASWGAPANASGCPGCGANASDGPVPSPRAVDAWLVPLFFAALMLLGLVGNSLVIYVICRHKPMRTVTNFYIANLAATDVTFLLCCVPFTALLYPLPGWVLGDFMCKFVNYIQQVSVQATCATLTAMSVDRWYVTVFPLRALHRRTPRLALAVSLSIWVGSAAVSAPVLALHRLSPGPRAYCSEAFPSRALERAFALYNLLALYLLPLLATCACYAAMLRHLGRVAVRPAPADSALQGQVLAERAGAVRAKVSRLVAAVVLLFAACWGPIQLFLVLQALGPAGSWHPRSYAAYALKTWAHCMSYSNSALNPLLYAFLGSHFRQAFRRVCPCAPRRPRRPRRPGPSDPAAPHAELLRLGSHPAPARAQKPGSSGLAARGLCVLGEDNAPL

Consider `Nc1ccc(S(=O)(=O)Nc2ccccn2)cc1`, for which the Potency result in assay [1], in assay [2], in assay [5], in assay [6], in assay [7] and in assay [8] was “inactive” in each case. The Potency entry in assay [9], in [10], in assay [11], in [12], in [13] and in [14] was “inactive” throughout. Moreover, the Potency entry in assay [15], in assay [16] and in assay [17] was “inactive” each time. Also, the result in assay [3] and in assay [4] was inactive.

On to `Cc1cc(C(C)(C)C)c(O)c(C)c1CC1=NCCN1`, for which the Potency result in assay [1], in assay [2], in [5], in [6], in [7] and in assay [8] was “inactive” in each case. Moreover, the Potency entry in assay [9], in assay [10], in [13], in [14], in assay [15] and in [16] was “inactive” in each case. Also, the Potency entry in [17] was “inactive”. The outcome in assay [3] and in [4] was inactive.

For `C[C@]12C=CC(=O)C=C1[C@@H](F)C[C@@H]1[C@@H]2[C@@H](O)C[C@@]2(C)[C@H]1CC[C@]2(O)C(=O)CO`, the Potency entry in assay [1], in assay [2], in assay [5], in [6], in assay [7] and in [8] was “inactive” in each case. Besides, the Potency result in assay [9], in [10], in [18], in assay [11], in assay [12] and in assay [14] was “inactive” each time. The Potency entry in assay [15], in assay [16] and in [17] was “inactive” in each case. Besides, the outcome in assay [3] and in assay [4] was inactive.

Consider `COc1cc(C)ccc1O`, for which the Potency result in assay [1], in assay [2], in assay [5], in [6], in assay [7] and in assay [8] was “inactive” throughout. For the same molecule, the Potency entry in assay [9], in [10], in [19], in [18], in [11] and in assay [12] was “inactive” in each case. For the same molecule, the Potency result in assay [13], in assay [15], in assay [16] and in [17] was “inactive” throughout. The outcome in assay [3] and in [4] was inactive.

On to `COC(=O)C1=C(C)NC(C)=C(C(=O)OC(C)(C)CN(C)CCC(c2ccccc2)c2ccccc2)C1c1cccc([N+](=O)[O-])c1` (stereo not drawn), for which the Potency result in assay [1], in [2], in assay [5], in assay [6], in [7] and in assay [8] was “inactive” throughout. Moreover, the Potency entry in [9], in assay [10], in assay [19], in assay [12], in [14] and in assay [15] was “inactive” in each case. Moreover, the Potency result in [16] and in assay [17] was “inactive” each time. In addition, the outcome in [3] and in [4] was inactive. Further, the Potency in [11] was 6.5 µM (active).

With `Nc1nc(CC(=O)O)cs1`, the Potency entry in [1], in assay [2], in assay [5], in assay [6], in [7] and in assay [8] was “inactive” each time. Besides, the Potency entry in [9], in [10], in assay [19], in assay [18], in [11] and in assay [12] was “inactive” in each case. Also, the Potency entry in assay [15], in [16] and in [17] was “inactive” throughout. Moreover, the result in [3] and in assay [4] was inactive.

Consider `CC(C)(O)c1coc(S(=O)(=O)NC(=O)Nc2c3c(cc4c2CCC4)CCC3)c1`, for which the Potency entry in assay [1], in assay [5], in assay [6], in [7], in assay [8] and in assay [9] was “inactive” throughout. Besides, the Potency entry in assay [10], in assay [18], in assay [11], in assay [12], in assay [14] and in assay [15] was “inactive” each time. Further, the Potency result in assay [16] and in [17] was “inactive” throughout. Also, the Potency in [2] is 61.1 µM (active). Further, the outcome in [3] and in assay [4] was inactive.
